For 3 molecules, inhibition results are on record in ChEMBL document CHEMBL1961873, “Compounds: GSK PKIS; Assays: Nanosyn kinase panel” (2012).

By inhibition is commonly meant the drop in the measured response relative to a control, in per cent.

Experiment [1] relates to Epidermal growth factor receptor (Homo sapiens), P00533 [T790M]. The note with it: at 1 µM.
For experiment [2], the system named is Epidermal growth factor receptor (Homo sapiens), P00533 [L858R,T790M]. The note with it: at 0.1 µM.
The test system is the same in experiment [3]. The note with it: at 1 µM.
Experiment [4] has as its target Ephrin type-A receptor 2 (Homo sapiens) (UniProt P29317). The note with it: at 0.1 µM.
For experiment [5] the target is unchanged. To be noted: at 1 µM.
Experiment [6] deals with T1, Ephrin type-A receptor 3 (Homo sapiens) (UniProt P29320).
T1 sequence (whole entry): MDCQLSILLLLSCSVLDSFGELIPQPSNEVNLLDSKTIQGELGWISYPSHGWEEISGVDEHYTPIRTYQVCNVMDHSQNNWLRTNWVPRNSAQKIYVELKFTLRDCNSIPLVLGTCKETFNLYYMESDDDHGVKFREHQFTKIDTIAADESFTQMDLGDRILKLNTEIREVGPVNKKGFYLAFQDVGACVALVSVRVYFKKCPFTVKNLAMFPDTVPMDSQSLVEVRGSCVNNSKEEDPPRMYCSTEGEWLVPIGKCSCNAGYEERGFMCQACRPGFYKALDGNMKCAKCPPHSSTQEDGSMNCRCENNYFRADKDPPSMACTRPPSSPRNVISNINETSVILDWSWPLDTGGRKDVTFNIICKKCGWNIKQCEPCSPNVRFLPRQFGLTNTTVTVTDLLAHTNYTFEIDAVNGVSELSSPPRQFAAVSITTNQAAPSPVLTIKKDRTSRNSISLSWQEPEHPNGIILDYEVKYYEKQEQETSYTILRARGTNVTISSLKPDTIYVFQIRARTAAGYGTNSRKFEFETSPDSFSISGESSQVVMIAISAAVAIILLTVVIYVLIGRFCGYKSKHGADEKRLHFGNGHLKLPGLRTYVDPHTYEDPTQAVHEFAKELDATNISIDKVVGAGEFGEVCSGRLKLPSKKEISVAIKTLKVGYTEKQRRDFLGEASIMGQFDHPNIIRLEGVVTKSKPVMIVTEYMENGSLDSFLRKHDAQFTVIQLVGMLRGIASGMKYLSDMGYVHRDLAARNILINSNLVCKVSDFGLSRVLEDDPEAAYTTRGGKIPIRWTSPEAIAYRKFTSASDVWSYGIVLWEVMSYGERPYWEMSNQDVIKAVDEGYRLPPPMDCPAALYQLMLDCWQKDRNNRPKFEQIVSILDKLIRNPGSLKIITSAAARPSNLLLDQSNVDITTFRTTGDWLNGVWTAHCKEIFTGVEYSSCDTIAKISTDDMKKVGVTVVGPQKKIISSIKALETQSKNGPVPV
The note with it: at 0.1 µM.

The target in experiment [7] is T1, Ephrin type-A receptor 3 (Homo sapiens). To be noted: at 1 µM.
For experiment [8], the target named is Ephrin type-A receptor 4 (Homo sapiens) (UniProt P54764). The note with it: at 0.1 µM.
For experiment [9] the target is unchanged. The note with it: at 1 µM.
The target of experiment [10] is T2, Ephrin type-B receptor 2 (Homo sapiens) (UniProt P29323).
T2 sequence (whole entry): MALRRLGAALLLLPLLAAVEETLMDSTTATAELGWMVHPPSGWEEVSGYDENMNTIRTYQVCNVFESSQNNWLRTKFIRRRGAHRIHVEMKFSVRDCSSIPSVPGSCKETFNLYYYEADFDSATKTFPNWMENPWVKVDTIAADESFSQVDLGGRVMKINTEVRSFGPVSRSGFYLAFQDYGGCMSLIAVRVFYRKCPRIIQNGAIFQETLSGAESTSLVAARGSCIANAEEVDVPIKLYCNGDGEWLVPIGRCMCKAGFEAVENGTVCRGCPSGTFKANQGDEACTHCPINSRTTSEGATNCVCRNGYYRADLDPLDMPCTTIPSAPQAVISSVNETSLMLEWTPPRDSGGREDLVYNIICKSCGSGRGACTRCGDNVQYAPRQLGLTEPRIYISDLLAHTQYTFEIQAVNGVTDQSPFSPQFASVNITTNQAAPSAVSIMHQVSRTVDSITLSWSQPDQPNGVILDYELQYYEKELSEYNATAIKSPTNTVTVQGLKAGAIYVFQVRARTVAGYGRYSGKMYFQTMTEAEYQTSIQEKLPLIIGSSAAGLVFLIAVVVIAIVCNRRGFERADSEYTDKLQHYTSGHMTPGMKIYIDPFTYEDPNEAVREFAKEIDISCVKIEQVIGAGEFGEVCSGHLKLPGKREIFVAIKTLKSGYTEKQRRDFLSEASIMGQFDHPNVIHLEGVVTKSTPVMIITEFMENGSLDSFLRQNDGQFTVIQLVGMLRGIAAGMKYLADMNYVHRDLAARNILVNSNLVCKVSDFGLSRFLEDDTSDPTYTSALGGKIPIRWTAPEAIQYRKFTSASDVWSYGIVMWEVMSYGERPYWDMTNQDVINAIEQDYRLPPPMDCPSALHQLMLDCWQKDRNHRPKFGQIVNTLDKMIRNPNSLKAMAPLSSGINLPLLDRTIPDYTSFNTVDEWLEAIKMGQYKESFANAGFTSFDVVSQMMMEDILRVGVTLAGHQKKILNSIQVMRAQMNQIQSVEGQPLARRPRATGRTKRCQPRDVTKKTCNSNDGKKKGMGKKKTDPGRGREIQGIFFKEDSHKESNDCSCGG
The note with it: at 0.1 µM.

The target in experiment [11] is T2, Ephrin type-B receptor 2 (Homo sapiens). The note with it: at 1 µM.
Experiment [12] addresses T3, Ephrin type-B receptor 3 (Homo sapiens) (UniProt P54753).
T3 sequence (whole entry): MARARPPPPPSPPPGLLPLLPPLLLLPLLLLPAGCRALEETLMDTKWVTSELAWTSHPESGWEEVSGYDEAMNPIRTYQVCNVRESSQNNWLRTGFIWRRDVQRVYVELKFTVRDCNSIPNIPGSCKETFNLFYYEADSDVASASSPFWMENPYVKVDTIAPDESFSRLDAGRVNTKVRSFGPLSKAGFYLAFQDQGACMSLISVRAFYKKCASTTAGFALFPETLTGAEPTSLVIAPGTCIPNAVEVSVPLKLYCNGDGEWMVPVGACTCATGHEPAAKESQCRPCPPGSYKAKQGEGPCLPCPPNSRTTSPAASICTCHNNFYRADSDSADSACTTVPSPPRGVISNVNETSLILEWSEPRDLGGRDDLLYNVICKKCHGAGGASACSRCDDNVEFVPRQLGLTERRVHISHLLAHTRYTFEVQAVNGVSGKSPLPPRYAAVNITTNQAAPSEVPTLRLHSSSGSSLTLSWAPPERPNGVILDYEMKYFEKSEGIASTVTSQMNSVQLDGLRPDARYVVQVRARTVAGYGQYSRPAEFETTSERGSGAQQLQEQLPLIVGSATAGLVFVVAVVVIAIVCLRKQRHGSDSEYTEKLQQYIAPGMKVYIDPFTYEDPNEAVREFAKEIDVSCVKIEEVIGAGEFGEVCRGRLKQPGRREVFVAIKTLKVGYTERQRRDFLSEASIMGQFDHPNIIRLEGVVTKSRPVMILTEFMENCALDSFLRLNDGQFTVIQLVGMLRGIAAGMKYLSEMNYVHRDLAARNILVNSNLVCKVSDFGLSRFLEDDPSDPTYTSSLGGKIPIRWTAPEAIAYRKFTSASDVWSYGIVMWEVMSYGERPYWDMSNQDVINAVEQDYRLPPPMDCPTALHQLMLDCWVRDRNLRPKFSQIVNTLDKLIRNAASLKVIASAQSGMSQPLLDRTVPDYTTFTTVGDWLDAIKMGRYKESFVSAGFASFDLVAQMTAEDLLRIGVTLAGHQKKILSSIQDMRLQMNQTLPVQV
To be noted: at 0.1 µM.

For experiment [13], the target named is T3, Ephrin type-B receptor 3 (Homo sapiens). The note with it: at 1 µM.
In experiment [14] the target is T4, Ephrin type-B receptor 4 (Homo sapiens) (UniProt P54760).
T4 sequence (whole entry): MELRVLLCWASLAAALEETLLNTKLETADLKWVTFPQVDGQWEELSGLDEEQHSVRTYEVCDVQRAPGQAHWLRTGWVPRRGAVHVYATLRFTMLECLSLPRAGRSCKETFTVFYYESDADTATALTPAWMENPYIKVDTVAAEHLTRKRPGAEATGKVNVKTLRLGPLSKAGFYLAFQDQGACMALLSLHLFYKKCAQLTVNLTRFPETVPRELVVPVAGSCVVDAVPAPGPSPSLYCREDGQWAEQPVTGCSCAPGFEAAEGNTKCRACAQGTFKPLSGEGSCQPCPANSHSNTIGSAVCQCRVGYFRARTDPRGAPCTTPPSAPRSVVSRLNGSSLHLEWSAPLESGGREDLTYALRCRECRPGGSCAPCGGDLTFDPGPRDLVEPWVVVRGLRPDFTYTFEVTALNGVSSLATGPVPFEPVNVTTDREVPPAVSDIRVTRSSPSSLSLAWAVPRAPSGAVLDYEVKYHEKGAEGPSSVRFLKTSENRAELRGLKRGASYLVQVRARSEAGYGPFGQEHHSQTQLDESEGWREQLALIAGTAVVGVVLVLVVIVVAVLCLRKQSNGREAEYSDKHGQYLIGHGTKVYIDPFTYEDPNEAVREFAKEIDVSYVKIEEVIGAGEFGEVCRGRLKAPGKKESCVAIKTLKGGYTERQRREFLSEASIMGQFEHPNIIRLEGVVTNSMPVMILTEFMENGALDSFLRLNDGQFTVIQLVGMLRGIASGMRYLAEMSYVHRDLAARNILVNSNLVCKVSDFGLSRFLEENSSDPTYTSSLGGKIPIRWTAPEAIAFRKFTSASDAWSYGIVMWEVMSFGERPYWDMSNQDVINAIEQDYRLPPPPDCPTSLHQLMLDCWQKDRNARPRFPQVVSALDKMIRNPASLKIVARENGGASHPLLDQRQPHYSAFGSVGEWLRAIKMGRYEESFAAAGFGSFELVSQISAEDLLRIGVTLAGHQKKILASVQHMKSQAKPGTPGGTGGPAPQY
To be noted: at 0.1 µM.

The target in experiment [15] is T4, Ephrin type-B receptor 4 (Homo sapiens). To be noted: at 1 µM.
The target in experiment [16] is Receptor tyrosine-protein kinase erbB-2 (Homo sapiens) (UniProt P04626). The note with it: at 0.1 µM.
The target is the same in experiment [17]. To be noted: at 1 µM.
Experiment [18] has as its target Receptor tyrosine-protein kinase erbB-4 (Homo sapiens) (UniProt Q15303). To be noted: at 0.1 µM.
Experiment [19] shares this target. To be noted: at 1 µM.
In experiment [20] the target is Tyrosine-protein kinase Fer (Homo sapiens) (UniProt P16591). The note with it: at 0.1 µM.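 Note: reported figures are averaged percent inhibition of FER.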
Tyrosine-protein kinase Fer (Homo sapiens), sequence (P16591 whole entry, looked up): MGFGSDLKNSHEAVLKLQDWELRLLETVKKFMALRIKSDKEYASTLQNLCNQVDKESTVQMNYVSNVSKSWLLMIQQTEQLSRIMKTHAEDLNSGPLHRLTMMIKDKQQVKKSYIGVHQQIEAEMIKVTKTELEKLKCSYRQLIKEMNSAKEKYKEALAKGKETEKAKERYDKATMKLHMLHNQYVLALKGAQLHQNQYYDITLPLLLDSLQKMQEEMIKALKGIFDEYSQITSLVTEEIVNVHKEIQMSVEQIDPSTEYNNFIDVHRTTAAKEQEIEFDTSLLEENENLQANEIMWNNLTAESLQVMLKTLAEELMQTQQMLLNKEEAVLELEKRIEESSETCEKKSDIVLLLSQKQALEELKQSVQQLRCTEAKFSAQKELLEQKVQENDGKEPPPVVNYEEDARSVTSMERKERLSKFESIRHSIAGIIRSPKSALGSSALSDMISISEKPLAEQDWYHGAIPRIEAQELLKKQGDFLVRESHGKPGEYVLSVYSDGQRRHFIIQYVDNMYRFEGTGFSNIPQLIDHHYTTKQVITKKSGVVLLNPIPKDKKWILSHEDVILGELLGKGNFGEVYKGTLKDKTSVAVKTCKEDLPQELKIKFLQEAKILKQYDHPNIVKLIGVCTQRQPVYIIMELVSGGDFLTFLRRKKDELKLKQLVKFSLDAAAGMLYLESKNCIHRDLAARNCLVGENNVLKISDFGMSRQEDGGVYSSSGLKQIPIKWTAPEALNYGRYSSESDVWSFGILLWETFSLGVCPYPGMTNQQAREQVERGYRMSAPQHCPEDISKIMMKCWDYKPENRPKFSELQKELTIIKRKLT

Ephrin type-A receptor 2 (Homo sapiens), sequence (P29317 whole entry): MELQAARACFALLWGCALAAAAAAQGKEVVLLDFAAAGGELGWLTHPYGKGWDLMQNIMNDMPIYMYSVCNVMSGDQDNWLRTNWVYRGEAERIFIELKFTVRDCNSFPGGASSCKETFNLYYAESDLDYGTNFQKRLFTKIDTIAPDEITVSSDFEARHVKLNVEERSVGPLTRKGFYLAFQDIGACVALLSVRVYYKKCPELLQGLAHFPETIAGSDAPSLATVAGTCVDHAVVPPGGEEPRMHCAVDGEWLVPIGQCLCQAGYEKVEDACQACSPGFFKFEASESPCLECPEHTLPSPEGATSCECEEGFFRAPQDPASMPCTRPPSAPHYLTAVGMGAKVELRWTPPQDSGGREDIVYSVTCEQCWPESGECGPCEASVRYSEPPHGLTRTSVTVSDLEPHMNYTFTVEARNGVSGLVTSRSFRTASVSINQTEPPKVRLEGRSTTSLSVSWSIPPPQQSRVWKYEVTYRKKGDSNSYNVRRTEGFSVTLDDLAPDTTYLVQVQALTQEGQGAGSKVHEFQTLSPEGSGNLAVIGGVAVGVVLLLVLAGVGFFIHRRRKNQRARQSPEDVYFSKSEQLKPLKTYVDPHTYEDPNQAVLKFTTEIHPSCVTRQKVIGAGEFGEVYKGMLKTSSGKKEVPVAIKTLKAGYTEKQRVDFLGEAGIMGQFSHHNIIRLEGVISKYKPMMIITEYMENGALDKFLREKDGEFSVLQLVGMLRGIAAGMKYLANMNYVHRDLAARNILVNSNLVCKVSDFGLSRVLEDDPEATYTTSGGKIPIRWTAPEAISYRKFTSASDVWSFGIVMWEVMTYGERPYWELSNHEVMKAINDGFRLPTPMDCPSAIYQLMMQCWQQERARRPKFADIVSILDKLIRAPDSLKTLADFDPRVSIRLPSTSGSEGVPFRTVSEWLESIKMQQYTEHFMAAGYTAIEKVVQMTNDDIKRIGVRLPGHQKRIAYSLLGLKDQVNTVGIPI
Epidermal growth factor receptor (Homo sapiens), P00533 [L858R,T790M], sequence (P00533 whole entry T790M/L858R, looked up): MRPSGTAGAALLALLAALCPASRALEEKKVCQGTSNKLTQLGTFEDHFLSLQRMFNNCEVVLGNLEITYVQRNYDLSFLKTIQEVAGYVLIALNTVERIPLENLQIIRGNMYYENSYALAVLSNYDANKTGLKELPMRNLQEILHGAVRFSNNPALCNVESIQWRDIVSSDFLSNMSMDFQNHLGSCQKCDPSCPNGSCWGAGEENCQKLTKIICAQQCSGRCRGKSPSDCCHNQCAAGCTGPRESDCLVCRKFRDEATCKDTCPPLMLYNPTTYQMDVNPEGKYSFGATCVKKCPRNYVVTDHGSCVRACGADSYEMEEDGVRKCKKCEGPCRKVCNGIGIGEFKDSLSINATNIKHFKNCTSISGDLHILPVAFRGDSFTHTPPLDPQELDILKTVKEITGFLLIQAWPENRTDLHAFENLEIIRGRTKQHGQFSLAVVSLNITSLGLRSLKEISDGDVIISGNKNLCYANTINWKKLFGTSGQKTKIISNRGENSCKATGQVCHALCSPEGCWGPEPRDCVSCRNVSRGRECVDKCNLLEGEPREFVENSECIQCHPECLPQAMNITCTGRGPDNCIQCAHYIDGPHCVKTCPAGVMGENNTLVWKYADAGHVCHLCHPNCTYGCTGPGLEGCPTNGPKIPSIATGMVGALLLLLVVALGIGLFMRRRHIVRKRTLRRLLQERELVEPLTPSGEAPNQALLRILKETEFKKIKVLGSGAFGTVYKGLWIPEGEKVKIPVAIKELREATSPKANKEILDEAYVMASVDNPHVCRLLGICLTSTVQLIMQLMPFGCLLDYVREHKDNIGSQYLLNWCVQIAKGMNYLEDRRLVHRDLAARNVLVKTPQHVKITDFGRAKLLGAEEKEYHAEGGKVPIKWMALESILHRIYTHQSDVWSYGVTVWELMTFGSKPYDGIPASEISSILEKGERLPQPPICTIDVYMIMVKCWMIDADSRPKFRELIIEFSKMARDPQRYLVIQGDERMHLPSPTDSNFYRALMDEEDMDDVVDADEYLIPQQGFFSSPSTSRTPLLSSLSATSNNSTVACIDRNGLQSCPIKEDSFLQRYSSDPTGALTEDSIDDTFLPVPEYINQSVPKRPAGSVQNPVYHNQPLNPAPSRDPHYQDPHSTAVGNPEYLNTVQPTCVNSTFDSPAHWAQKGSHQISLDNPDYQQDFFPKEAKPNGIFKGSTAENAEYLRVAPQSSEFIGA
Receptor tyrosine-protein kinase erbB-2 (Homo sapiens), sequence (P04626 whole entry): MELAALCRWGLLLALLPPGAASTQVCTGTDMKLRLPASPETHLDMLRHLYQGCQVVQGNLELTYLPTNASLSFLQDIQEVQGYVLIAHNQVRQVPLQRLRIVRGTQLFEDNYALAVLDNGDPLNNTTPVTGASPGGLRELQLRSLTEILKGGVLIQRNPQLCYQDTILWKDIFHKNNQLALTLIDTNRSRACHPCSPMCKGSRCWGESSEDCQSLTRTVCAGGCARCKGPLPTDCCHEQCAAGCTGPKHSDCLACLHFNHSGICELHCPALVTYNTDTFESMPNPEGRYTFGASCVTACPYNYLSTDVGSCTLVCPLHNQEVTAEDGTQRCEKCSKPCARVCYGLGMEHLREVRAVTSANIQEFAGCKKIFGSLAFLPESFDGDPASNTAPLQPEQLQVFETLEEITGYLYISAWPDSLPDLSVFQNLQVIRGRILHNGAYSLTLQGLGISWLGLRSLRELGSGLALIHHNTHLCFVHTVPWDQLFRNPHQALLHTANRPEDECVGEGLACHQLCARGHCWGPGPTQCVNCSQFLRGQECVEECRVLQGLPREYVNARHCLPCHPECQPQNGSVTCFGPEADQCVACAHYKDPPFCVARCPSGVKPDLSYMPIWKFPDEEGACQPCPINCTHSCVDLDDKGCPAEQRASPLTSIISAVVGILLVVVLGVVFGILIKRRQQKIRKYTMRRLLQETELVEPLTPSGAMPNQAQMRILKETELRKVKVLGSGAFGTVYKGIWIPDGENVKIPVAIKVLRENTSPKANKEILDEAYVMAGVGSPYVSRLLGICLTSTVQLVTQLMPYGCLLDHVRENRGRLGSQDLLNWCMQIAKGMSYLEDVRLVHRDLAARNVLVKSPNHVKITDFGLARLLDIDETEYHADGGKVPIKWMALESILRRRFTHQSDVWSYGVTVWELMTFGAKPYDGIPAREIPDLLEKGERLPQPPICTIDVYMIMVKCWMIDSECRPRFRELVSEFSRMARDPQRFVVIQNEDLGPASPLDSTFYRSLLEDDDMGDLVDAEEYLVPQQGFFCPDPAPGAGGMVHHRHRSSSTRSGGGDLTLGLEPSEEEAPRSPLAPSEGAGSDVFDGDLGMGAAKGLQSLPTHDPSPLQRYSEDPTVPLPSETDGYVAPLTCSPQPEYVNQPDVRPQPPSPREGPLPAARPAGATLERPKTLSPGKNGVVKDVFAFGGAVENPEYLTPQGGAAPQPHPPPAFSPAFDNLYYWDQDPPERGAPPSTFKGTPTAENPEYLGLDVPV

For the molecule `CCc1cccc(CC)c1/C=C/c1cncc(C(=O)NC)c1`, the inhibition in experiment [1] was -0.11%; in experiment [2] it was 1.59%; in experiment [3] it was 4.31%; in experiment [4], 3.59%; in [5], 2.3%; in experiment [6], 2.96%. In addition, the inhibition in experiment [7] turned out to be 2.85%; in [8] it was 5.38%; in [9] it was 5.6%; in [10], 7.22%; in experiment [11] it was 11.1%; in experiment [12], 3.73%. The inhibition in experiment [13] is 2.63%; in experiment [14], 1.12%; in [15], 1.84%; in [16], 0.13%; in [17], -1.35%; in experiment [18] it was 12.1%. Besides, the values for the inhibition in experiment [19] and in [20] were 14.1% and 1.86%, respectively.

As to `NC(=O)Cc1ccccc1Oc1nccc(-c2c(-c3ccc(F)cc3)ncn2C2CCNCC2)n1`, the inhibition is 0.65% in experiment [1]; 0.76% in [2]; 4.08% in experiment [3]; -0.02% in [4]; -0.27% in experiment [5]; 2.08% in [6]. The inhibition is 3.17% in experiment [7]; 5.89% in experiment [8]; -0.14% in [9]; 6.12% in [10]; 6.53% in experiment [11]; 3.13% in experiment [12]. The inhibition in [13] was 4.05%; in experiment [14], 0.65%; in experiment [15] it was 2.09%; in [16], 2.21%; in experiment [17] it was -1.85%; in [18], 12.1%. For the same molecule, the results for the inhibition in [19] and in [20] were 17.1% and 6.39%, respectively.

As to `COc1ccc2cc(-c3c(-c4ccncc4)nc(-c4ccc(S(C)(=O)=O)cc4C)n3C)ccc2c1`, the inhibition turned out to be 3.3% in experiment [1]; 1.66% in experiment [2]; 2.57% in [3]; 0.22% in experiment [4]; 0.86% in experiment [5]; 4.84% in [6]. Moreover, the inhibition in [7] is 3.83%; in [8], 9.07%; in experiment [9] it was 17.6%; in experiment [10], 4.7%; in experiment [11], 12.5%; in experiment [12], 7.13%. Also, the inhibition was determined as 10.9% in [13]; 4.32% in [14]; 14.2% in experiment [15]; 5.67% in experiment [16]; 8.01% in [17]; 15% in [18]. The figures for the inhibition in [19] and in experiment [20] were 44.4% and 3.19%, respectively.
